Shown are actives, neighbours in structure and some others; about 11% of the full set was active somewhere.
3T3 cytotox: Cytotoxic Profiling in NIH 3T3 Cell Line of Diverse Libraries Using Quantitative High-Throughput Screening; NIH 3T3 viability, CellTiter-Glo ATP luminescence, 48-72 h; Potency, µM (titrated, usually from 96.7 µM), for the others: at the top dose activity change, negative = cytotoxicity, most hits filed as inhibitors; 94,000 compounds, 4.3% hits; AID 1345082, 2018; further: on the % scale 0 is the no-effect control and ±100 the full control effect; nearly all actives have a fitted effect of over 55% in size
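Mouse fibroblast NIH 3T3 cells, 400 per well, received compound via pintool and were incubated for 48 or 72 hr prior to CellTiter-Glo ATP luminescence measurement.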
Luciferase inh: Firefly luciferase inhibition profiling of diverse chemical library using quantitative high-throughput screening; AID 1347043, 2019; 76,000 compounds, 2.5% hits; purified P. pyralis luciferase, luminescence, biochemical; Potency, µM (highest dose often 115 µM), actives largely listed as inhibitors; further: on the % scale 0 is the no-effect control and ±100 the full control effect; nearly all actives have a fitted effect of over 65% in size
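FLuc 10nM, D-luciferin 10uM, ATP 10uM, Mg acetate 10mM, Tris acetate pH 7.5, Tween/BSA; cpd qHTS; enzyme added last; CCD luminescence.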
HEK cytotox: Cytotoxic Profiling in HEK 293 Cell Line of Diverse Libraries Using Quantitative High-Throughput Screening | HEK 293 viability, ATP luminescence (CellTiter-Glo), 48-72 h | Potency, µM (top dose mostly 115 µM), for inactives: top-dose activity change, negative = cytotoxicity, most hits filed as inhibitors | 94,000 compounds, 6.6% hits | AID 1345083, 2018; further: on the % scale 0 is the no-effect control and ±100 the full control effect; nearly all actives have a fitted effect of over 60% in size
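HEK 293 cells at 250 cells/well were exposed to compounds by pintool transfer for 48 or 72 hr at 37 degree Celsius, 5% CO2. Viability was read as ATP-coupled luminescence with CellTiter-Glo after 10 min at room temperature.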
hNpr1 antagonist: Natriuretic polypeptide receptor (hNpr1) antagonism - Primary qHTS | Atrial natriuretic peptide receptor 1 (Homo sapiens), P16066 | HEK293 hNpr1 GloSensor cGMP, ANP-stimulated luminescence | Potency, µM (top dose mostly 46.3 µM), for inactives: at the top dose activity change, negative = inhibition, actives largely listed as inhibitors | 76,000 compounds, 1.6% hits | AID 1347048, 2019; calls by dose curve; further: on the % scale 0 is the no-effect control and ±100 the full control effect; nearly all actives have a fitted effect of over 60% in size
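HEK293 cells stably expressing human Npr1 and cGMP GloSensor pGS-40F, loaded 2 h with 2% GloSensor reagent, given compound 30 min at room temperature. Luminescence read before and 20 min after 0.1 nM hNppA.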
NPR1 antag cnf: Natriuretic polypeptide receptor (hNpr1) antagonism - Confirmation | shares compounds with hNpr1 antagonist | HEK293 hNpr1 cGMP GloSensor luminescence, ANP-stimulated | Potency, µM (doses to about 57.6 µM), for the others: at the top dose activity change, negative = inhibition, usual class: inhibitors | 1,400 compounds, 76% hits | AID 1347044, 2019; calls by dose curve; further: nearly all actives have a fitted effect of over 70% in size
NPR2 antag: Natriuretic polypeptide receptor (hNpr2) antagonism - Subtype selectivity assay. shares compounds with hNpr1 antagonist. HEK293 hNpr2 GloSensor cGMP luminescence, CNP-stimulated. Potency, µM (titrated, usually from 57.6 µM), without a hit: at the highest dose activity change, negative = inhibition, hits mostly inhibitors. 1,400 compounds, 67% hits; calls by dose curve; further: nearly all actives have a fitted effect of over 70% in size
Target sequence (P20594 whole entry, looked up): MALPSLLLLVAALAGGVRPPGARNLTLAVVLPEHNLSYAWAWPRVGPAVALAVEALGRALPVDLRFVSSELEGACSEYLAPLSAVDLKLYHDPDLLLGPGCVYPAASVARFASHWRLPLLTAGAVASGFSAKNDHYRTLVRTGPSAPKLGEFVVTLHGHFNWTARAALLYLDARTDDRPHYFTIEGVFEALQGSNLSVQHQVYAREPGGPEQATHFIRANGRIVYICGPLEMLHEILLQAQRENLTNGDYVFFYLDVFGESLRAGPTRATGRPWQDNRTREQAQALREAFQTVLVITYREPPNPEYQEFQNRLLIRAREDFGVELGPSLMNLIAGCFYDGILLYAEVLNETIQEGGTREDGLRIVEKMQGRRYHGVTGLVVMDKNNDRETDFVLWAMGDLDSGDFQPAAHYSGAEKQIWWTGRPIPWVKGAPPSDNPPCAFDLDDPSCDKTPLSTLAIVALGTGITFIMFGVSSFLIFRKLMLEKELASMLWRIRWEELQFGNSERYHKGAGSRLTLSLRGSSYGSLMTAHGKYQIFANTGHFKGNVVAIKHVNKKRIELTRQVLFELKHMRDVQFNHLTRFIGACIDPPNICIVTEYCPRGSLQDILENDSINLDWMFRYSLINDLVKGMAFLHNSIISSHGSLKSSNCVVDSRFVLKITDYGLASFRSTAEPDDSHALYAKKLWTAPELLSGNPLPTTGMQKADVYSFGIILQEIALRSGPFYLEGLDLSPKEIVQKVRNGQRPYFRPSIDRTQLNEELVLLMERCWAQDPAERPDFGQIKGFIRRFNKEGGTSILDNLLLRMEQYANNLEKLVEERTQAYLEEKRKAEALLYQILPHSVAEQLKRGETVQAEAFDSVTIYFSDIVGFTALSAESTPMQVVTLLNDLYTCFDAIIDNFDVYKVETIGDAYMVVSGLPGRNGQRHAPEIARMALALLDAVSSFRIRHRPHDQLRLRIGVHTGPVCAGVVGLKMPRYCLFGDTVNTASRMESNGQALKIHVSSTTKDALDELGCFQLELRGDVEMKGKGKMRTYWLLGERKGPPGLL
FLuc inh counter: Natriuretic polypeptide receptor (hNpr1) antagonism - Confirmation firefly luciferase (FLuc) inhibition counterscreen; Potency, µM (doses to about 57.6 µM), for inactives: at the highest dose activity change, negative = inhibition, usual class: inhibitors; AID 1347047, 2019; shares compounds with hNpr1 antagonist; purified FLuc enzyme, luminescence, Km substrate; 1,400 compounds, 0.7% hits; further: 0% is about no effect
GloSensor ctrl: Natriuretic polypeptide receptor (hNpr1) antagonism - Counterscreen GloSensor control cell line | shares compounds with hNpr1 antagonist | HEK293 GloSensor cGMP, SNP-stimulated, luminescence | Potency, µM (series often up to 57.6 µM), for inactives: top-dose activity change, negative = inhibition, hits mostly inhibitors | 1,400 compounds, 69% hits; calls by dose curve; further: on the % scale 0 is the no-effect control and ±100 the full control effect; nearly all actives have a fitted effect of over 70% in size
* marks the source's active call; other numbers are inactive results; i = inactive; ? = inconclusive; · = no result given; [ ] = remark or other dose. Unless noted, the call rests on the fitted dose curve; in most records, active means well fitted curve in the direction sought with a large enough effect; inconclusive means small, poorly fitted or top-dose-only effect, or another doubt; inactive means no such curve, though single readings can be large; an effect the other way counts as inactive or inconclusive. Potency means the concentration at half of the fitted maximal effect.

SMILES	3T3 cytotox	Luciferase inh	HEK cytotox	hNpr1 antagonist	NPR1 antag cnf	NPR2 antag	FLuc inh counter	GloSensor ctrl
C#C[C@H]1CN2CC[C@H]1C[C@@H]2CNC(=O)Nc1ccc(Oc2ccccc2)cc1	39.8µM*	i	39.8µM*	-0.7%[70.6 µM]	·	·	·	·
Cc1nc(-c2cccs2)cc([C@H]2CN3CC[C@H]2C[C@@H]3CNC(=O)C2CCC2)n1	?	i	?	-9.7%[70.6 µM]	·	·	·	·
CCC(CC)c1cc([C@H]2CN3CC[C@H]2C[C@@H]3CNS(=O)(=O)c2cccs2)nc(-c2ccncc2)n1	20µM*	i	?	14.1µM*	21.7µM*	10.9µM*	4.6%	-14.6%
COc1cc2c(cc1OCc1ccncc1)NC(=O)C21CCN(Cc2ccccc2)CC1	79.4µM*	i	100µM*	-26.9%[70.6 µM]	·	·	·	·
CCOC(=O)[C@H]1CN(C(=O)c2cc3ccccc3oc2=O)[C@]2(C)C(=O)N(CCO)c3ccccc3[C@H]12	-19.6%[46.1 µM]	·	?	·	·	·	·	·
COc1ccc(C(=O)N2C[C@@H]3C[C@H](C2)c2ccc(NC(=O)CN(C)C)c(=O)n2C3)cc1	-10.6%[174 µM]	i	-0.9%[172 µM]	7.7%[70.6 µM]	·	·	·	·
COc1cc2c(cc1OC1CCCC1)NC(=O)C21CCN(Cc2nccn2C)CC1	-14.3%[138 µM]	i	?	5.7%[70.6 µM]	·	·	·	·
CN1CCN(C(=O)Cc2cccn2-c2ccc(Cl)cc2)CC1	i	i	-7.2%	4.6%	·	·	·	·
COc1ccccc1-c1cc([C@H]2CN3CC[C@H]2C[C@@H]3CNC(=O)CCC(=O)O)nc(C)n1	-9.6%	i	-7.8%	-0.7%	·	·	·	·
COc1ccc(C2(C(=O)N3CCC4(CC3)c3nccn3-c3ccccc3CN4C)CC2)cc1	-14.5%	i	?	8.91µM*	17.2µM*	5.44µM*	1.6%	7.1%
COc1ccc(N2CC3CCC(C2)N3CC(F)(F)F)cn1	i	·	3.6%	·	·	·	·	·
CN1Cc2ccccc2-n2ccnc2C12CCN(C(=O)C1(c3ccccc3)CC1)CC2	-5.2%	i	?	?	?	?	-0.8%	14.2%
O=C(C1CCCCC1)N1[C@H]2CC[C@@H]1c1cnc(-c3ccc(F)cc3)nc1C2	-30.4%	i	-34.4%	6.31µM*	9.68µM*	10.9µM*	5.2%	9.68µM*
CC[C@H]1CN2CC[C@H]1C[C@@H]2CNCc1ccc(-c2ccccc2)cc1	28.2µM*	i	25.1µM*	-16.4%[70.6 µM]	·	·	·	·
CCOC(=O)[C@H]1CN(C(=O)OCC)[C@]2(C)C(=O)N(CCOC(C)=O)c3ccccc3[C@H]12	?	·	-2.5%[57.5 µM]	·	·	·	·	·
CC[C@H]1CN2CC[C@H]1C[C@@H]2CN(Cc1cccs1)Cc1cccs1	44.7µM*	i	44.7µM*	?	?	?	2.8%[86.2 µM]	4.3%[86.2 µM]
COc1ccc(CNC(=O)N2[C@H]3CC[C@@H]2c2cnc(-c4ccccc4)nc2C3)cc1	-43.2%	i	?	12.6µM*	19.3µM*	19.3µM*	1.6%	13.7µM*
Cc1ccsc1C(=O)N1[C@H]2CC[C@@H]1c1cnc(-c3ccc(F)cc3)nc1C2	?	i	?	5.62µM*	7.69µM*	7.69µM*	1.1%	6.11µM*
CCOC(=O)[C@H]1CN(C(=O)c2ccc(F)cc2)[C@]2(C)C(=O)N(CCOC)c3ccccc3[C@H]12	?	·	-16.3%[57.5 µM]	·	·	·	·	·
C=C[C@H]1CN2CC[C@H]1C[C@@H]2CNC(=O)C1CCCCC1	-7.8%[230 µM]	i	i	-1.6%[70.6 µM]	·	·	·	·
O=C(CC1CCCC1)N1[C@H]2CC[C@@H]1c1cnc(-c3ccccc3)nc1C2	-26.5%	i	?	5.62µM*	10.9µM*	12.2µM*	2.5%	10.9µM*
CCOC(=O)[C@H]1CN(C(=O)NCc2ccccc2)[C@]2(C)C(=O)N(CCOC)c3ccccc3[C@H]12	?	·	-5.1%[57.5 µM]	·	·	·	·	·
COc1cc2c(cc1OCc1ccccc1)NC(=O)C21CCN(c2ccccn2)CC1	-21.0%[138 µM]	i	?	?	?	?	-2.6%[86.2 µM]	?
COc1cc2c(cc1Oc1ccccc1)NC(=O)C21CCN(Cc2cccc(O)c2)CC1	22.4µM*	i	?	?	39.6µM*	?	2.5%[86.2 µM]	31.4µM*
c1cc(CN2C[C@H](c3ccc4c(c3)OCO4)[C@@H]3[C@H]2C2CCN3CC2)ccn1	-25.4%	i	1.2%	0.2%	·	·	·	·
Cn1cccc1C(=O)N1[C@H]2CC[C@@H]1c1cnc(-c3ccc(F)cc3)nc1C2	?	i	15.8µM*	10µM*	12.2µM*	15.3µM*	1.6%	13.7µM*
CCN1CCCN(C(=O)COc2ccccc2)CC12CCOCC2	-13.2%	·	-22.7%	·	·	·	·	·
O=C(Cc1c[nH]c2ncc(-c3cccnc3)cc12)N1CCN(Cc2ccccc2)CC1	?	?	?	0.5%[70.6 µM]	·	·	·	·

Screens deposited in PubChem by National Center for Advancing Translational Sciences (NCATS).
